Test results reported in PubChem BioAssay (Tox21).
Results filed as inconclusive are left out. A call without a number means that no potency is given here. Activity calls are given as the source filed them. The call rests on the fitted dose curve; in most records, active means well fitted inhibition curve with a large enough effect in the signal ratio in the repeat runs, with a control signal flat; inconclusive means weak or mixed curves, or effect the other way; inactive means flat fitted curve, though single readings scatter; the % refers to the signal ratio.

Each compound was assayed against D(2) dopamine receptor (Homo sapiens) (UniProt P14416) (assay: Dopamine D2 receptor (DRD2) small molecule antagonists, cell-based qHTS assay (AID 1963595)). Settings: HEK293-DRD2 cAMP HTRF antagonist mode; series mostly up to 92.4 µM.
Sequence of D(2) dopamine receptor (Homo sapiens) (P14416 whole entry, looked up): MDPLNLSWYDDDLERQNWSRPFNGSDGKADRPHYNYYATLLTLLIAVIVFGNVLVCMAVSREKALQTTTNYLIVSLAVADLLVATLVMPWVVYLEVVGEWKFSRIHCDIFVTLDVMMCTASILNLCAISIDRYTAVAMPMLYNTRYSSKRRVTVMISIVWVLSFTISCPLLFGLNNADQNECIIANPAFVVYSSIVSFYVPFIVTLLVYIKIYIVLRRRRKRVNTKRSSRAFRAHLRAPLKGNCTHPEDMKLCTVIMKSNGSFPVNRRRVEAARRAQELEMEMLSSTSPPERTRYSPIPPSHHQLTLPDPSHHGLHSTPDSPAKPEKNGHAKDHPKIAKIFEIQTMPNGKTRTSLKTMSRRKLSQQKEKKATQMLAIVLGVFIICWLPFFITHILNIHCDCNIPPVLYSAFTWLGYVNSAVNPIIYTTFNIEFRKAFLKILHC
Excerpt: National Center for Advancing Translational Sciences [NCATS]
Division of Preclinical Innovation [DPI]
U.S. Environmental Protection Agency [EPA]
National Institutes of Environmental Health Sciences [NIEHS]
National Toxicology Program [NTP]
U.S. Food and Drug Administration [FDA]
DRD2 is the D2 subtype of the dopamine receptor, which is coupled to Gi subtype of G protein-coupled receptor. This G protein-coupled receptor inhibits adenylyl cyclase activity. The DRD2-HEK293 cell line stably expressing D2 dopamine receptor can be used for screening agonists and antagonists of interactions between D2 and its ligands. The Hek293-DRD2 cAMP assay is based on HTRF technology. It measures changes of cAMP accumulation in response to Gi coupled GPCR activation or inhibition.
Tox21 Assay Protocol Summary:
DRD2-Hek293 cells were dispensed at 600 cells/3uL/well in 1536-well white plates using a Multidrop Dispenser. After the assay plates were incubated at a 37 C/5% CO2 incubator for 24 h, 1 uL of Ro20-1724 at final concentration of 0.1 mM was transferred to the assay plate by a Flying Reagent Dispenser. Following Ro20-1724 addition, 23 nL of compound dissolved in DMSO, positive controls or DMSO only was added to the assay plates via Wako pintool station. The assay plates were incubated at room temperature for 10 min. Next, 1 uL of mixture of NKH477 (final concentration at 200 nM) and quinpirole (final concentration at 12 nM) was added into the plates. After the assay plates were incubated at room temperature for an additional 30 min, 2.5 ul/well of cAMP-d2 and 2.5 ul/well of anti-cAMP-cryptate were added respectively into the assay plates using a Flying Reagent Dispenser. The plates were incubated at room temperature for 1 h. The fluorescence intensity in the plates was measured at 340 nm excitation and 665 & 620 nm emission by an Envision plate reader.
With `CC(=O)N[C@@H](CC(C)C)C(=O)O` the Potency was “inactive”.
In the case of `Oc1ccc2c(c1)OC[C@@H](N1CCC(O)(c3ccc(F)cc3)CC1)[C@H]2O`, the Potency is reported as “inactive”.
With `CCCCC(CC)COP(=O)(OCC(CC)CCCC)OCC(CC)CCCC` (stereo not given) the Potency was “inactive”.
With `CCOC(=O)CC(C)=O` the Potency was “inactive”.
With `O=C(O)c1cc2ccccc2nc1C(=O)O` the Potency was “inactive”.
`CCCCN(CCO)CCO` was tested, and the Potency was “inactive”.
With `CC(C)(C)c1n[nH]c(=O)n(N)c1=O` the Potency was “inactive”.
For `CC(=O)NCc1c(I)c(NC(C)=O)c(I)c(C(=O)O)c1I`, the Potency was “inactive”.
With `C=CCn1cc[n+](C)c1` the Potency was “inactive”.
`CCOC(=O)c1ccc(N)cc1` was tested, and the Potency was “inactive”.
In the case of `NC(=O)c1ncn([C@@H]2O[C@H](CO)[C@@H](O)[C@H]2O)c1O`, the Potency is reported as “inactive”.
With `CC(=O)C(C)O` (stereo not given) the Potency was “inactive”.
For `Nc1ccccc1S(=O)(=O)O`, the Potency was “inactive”.
For `CC(C)CCCCCOC(=O)CCS`, the Potency was “inactive”.
In the case of `Nc1c(S(=O)(=O)O)cc(Br)c2c1C(=O)c1ccccc1C2=O`, the Potency is reported as “inactive”.
For `CCCCCCCC/C=C\CCCCCCCC(=O)OCCCC`, the activity change, negative = inhibition was -12.5% [at 18.9 µM] (inactive).
`N#Cc1ccc(C2CCCc3cncn32)cc1` (stereo not given) was tested, and the Potency was “inactive”.
In the case of `Cc1cc(C)c(C(=O)O)c(C)c1`, the Potency is reported as “inactive”.
With `CN1C(=O)CC(C)(c2ccccc2)C1=O` (stereo not given) the Potency was “inactive”.
With `CCOCCOCCOCCO` the Potency was “inactive”.
In the case of `CC(=O)O[C@H](CC(=O)[O-])C[N+](C)(C)C`, the Potency is reported as “inactive”.
In the case of `CCOC(=O)C(C)C(C)=O` (stereo not given), the Potency is reported as “inactive”.
In the case of `Cc1ccc(S(=O)(=O)NC2CCCCC2)cc1`, the Potency is reported as “inactive”.
`C/C(Cl)=C/CCl` was tested, and the Potency was “inactive”.
For `O=S(=O)(O)CO`, the Potency was “inactive”.
`CC(=O)[C@H]1CC[C@H]2[C@@H]3CCC4=CC(=O)CC[C@]4(C)[C@H]3CC[C@]12C` was tested, and the Potency was “inactive”.
In the case of `Cc1occc1S`, the Potency is reported as “inactive”.
For `c1ccc(CNc2ncnc3c2ncn3C2CCCCO2)cc1` (stereo not given), the Potency was “inactive”.
In the case of `Cc1cccc2cccnc12`, the Potency is reported as “inactive”.
`COc1nc(N)nc2nc[nH]c12` was tested, and the Potency was “inactive”.
In the case of `Cc1cc(O)cc(C)c1Cl`, the Potency is reported as “inactive”.
For `NS(=O)(=O)c1cc2c(cc1Cl)NC(C1CC3C=CC1C3)NS2(=O)=O` (stereo not given), the Potency was “inactive”.
`N#Cc1cc(NC(=O)C(=O)O)c(Cl)c(NC(=O)C(=O)O)c1` was tested, and the Potency was “inactive”.
`CCCOCCOCCOCCO` was tested, and the Potency was “inactive”.
For `Nc1nc(N)c2nc(-c3ccccc3)c(N)nc2n1`, the Potency was “inactive”.
For `CCCCC(O)/C=C(C)/C=C/C=C/C(=O)N1CCCC1=O` (stereo not given), the Potency was “inactive”.
For `CCCCCCCCCCCCCCCCI`, the activity change, negative = inhibition was -1.21% [at 18.9 µM] (inactive).
For `N[C@@H](CSSC[C@H](N)C(=O)O)C(=O)O`, the activity change, negative = inhibition was 5.54% [at 0.348 µM] (inactive).
`CC(C)(c1cc(Br)c(O)c(Br)c1)c1cc(Br)c(O)c(Br)c1` was tested, and the Potency was “inactive”.
In the case of `Cc1cc(C)c(N)c(Cl)c1`, the Potency is reported as “inactive”.
